Vif-APOBEC3F blk – qHTS for Inhibitors of Vif-A3F Interactions: qHTS | AID 602313, 2012 | Potency, µM (top dose mostly 46.1 µM), without a hit: at the highest dose activity, negative = active | HeLa A3F-eYFP + Vif (tagged APOBEC3F with the HIV-1 protein that degrades it), YFP fluorescence increase | 390,000 compounds, 0.2% hits; further: % of control where 0% means no effect; nearly all actives have a fitted effect of over 65% in size
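HeLa cells stably expressing Vif plus C-terminally eYFP-tagged A3F were seeded, incubated overnight at 37 deg C, dosed with compound, incubated overnight again at 37 deg C. Yellow fluorescence (Ex 488/Em 500-530) reported blocked Vif-mediated A3F-eYFP degradation.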
Epigenetic reg – Quantitative High-Throughput Screen for Regulators of Epigenetic Control | murine LDR cells, GFP reporter derepression, 30 h | Potency, µM (titrated, usually from 53.9 µM), for the others: at the top dose GFP activation, hits mostly activators | 280,000 compounds, 0.2% hits | AID 1865, 2009; further: % of control where 0% means no effect; nearly all actives have a fitted effect of over 60% in size
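GFP-positive cell count by laser-scanning cytometry (objects 20–120 um) after 30 h, 37 C compound exposure of murine LDR cells; reporter is CMV-GFP integrated at a silenced locus, inducible by HDAC or DNMT inhibitors.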
PINK1 modulator – A Quantitative High throughput Screen to Identify Chemical Modulators of PINK1 Expression | PINK1 immunofluorescence, high-content cytometry, 24 h | Potency, µM (top dose mostly 76.6 µM), inactives show at the highest dose activation (PINK1 increase), most hits filed as activators | 410,000 compounds, 0.2% hits | AID 624263, 2012; active means well fitted activation curve with a large enough effect; inconclusive means small, poorly fitted or top-dose-only effect; cell line not stated here; further: % of control where 0% means no effect; nearly all actives have a fitted effect of over 65% in size
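Measures PINK1 amount and localization on or inside mitochondria by immunofluorescence. Stable cells get compounds at 5 concentrations for 24 hours before fixation and staining; CCCP controls included.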
Vif-APOBEC3G blk – qHTS for Inhibitors of Vif-A3G Interactions: qHTS; Potency, µM (doses to about 46.1 µM), for inactives: top-dose activity, negative = active, actives largely listed as inhibitors; HeLa A3G-eYFP + Vif (tagged APOBEC3G with the HIV-1 protein that degrades it), YFP fluorescence, overnight; 410,000 compounds, 0.076% hits; further: on the % scale 0 is the no-effect control and ±100 the full control effect; nearly all actives have a fitted effect of over 60% in size
Target sequence (Q9HC16 whole entry, looked up): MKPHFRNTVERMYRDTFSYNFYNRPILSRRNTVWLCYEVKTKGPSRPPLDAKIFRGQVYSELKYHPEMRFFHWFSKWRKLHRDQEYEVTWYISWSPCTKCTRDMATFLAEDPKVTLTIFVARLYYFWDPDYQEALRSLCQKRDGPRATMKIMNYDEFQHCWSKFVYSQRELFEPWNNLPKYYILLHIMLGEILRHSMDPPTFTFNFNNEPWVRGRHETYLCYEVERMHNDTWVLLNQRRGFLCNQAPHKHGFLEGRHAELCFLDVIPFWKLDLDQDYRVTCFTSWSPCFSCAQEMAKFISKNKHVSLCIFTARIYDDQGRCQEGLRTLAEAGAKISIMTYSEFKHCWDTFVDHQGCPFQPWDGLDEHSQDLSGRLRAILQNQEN
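HeLa cells stably expressing Vif and C-terminally eYFP-tagged A3G, seeded overnight at 37 deg C, then exposed to compound by pintool overnight at 37 deg C. Rise in yellow fluorescence (Ex 488/Em 500-530, Acumen) marks blocked Vif-driven A3G degradation.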
* marks the source's active call; other numbers are inactive results; ? = inconclusive; / = not tested or not shown; [ ] = dose if it differs, or a comment. Sampled rows, rich in hits. Any-hit rate of the full collection: about 0.52%. Unless noted, the call rests on the fitted dose curve; in most records, active means well fitted curve in the direction sought with a large enough effect; inconclusive means small, poorly fitted or top-dose-only effect, or another doubt; inactive means no such curve, though single readings can be large; an effect the other way counts as inactive or inconclusive. Potency means the concentration at half of the fitted maximal effect.

SMILES	Vif-APOBEC3F blk	Epigenetic reg	PINK1 modulator	Vif-APOBEC3G blk
COc1cc(=O)n2c(c1C(=O)N(C)Cc1nonc1C)CCN(Cc1cccc3ccccc13)CC2	/	/	-1%	/
CCOc1ccccc1N1CC(c2nc3ccccc3n2Cc2c(C)cc(C)cc2C)CC1=O (stereo not given)	13µM*	-2%	0%	-27%
COc1ccccc1NS(=O)(=O)c1cc(NC(=S)Nc2cc(C)cc(C)c2)ccc1Cl	0%	-1%	45µM*	3%
COc1cc(-c2nc3ccc(C)cn3c2NCc2ccccc2)ccc1SC1CCCCC1	-1%	/	?	10µM*
COc1ccc(-c2[nH]n(-c3ccc([N+](=O)[O-])cc3)c(=O)c2C=NCc2ccccc2)cc1	?	13µM*	7%	-10%
N#Cc1ccc(Oc2cccc3cccnc23)c([N+](=O)[O-])c1	-4%	/	0%	2%
COCCN1CCN(C(=O)c2cnn(-c3nccc(-c4ccco4)n3)c2C(C)C)CC1	/	/	-1%	/
O=C(O)c1ccc2nc(-c3cc4cccc(O)c4oc3=O)[nH]c2c1	/	-1%	1%	/
CCOC(=O)Nc1ccc2c3c(cccc13)-c1ccccc1-2	3.5µM*	/	4%	?
C/C(=N\NC(=S)NCc1ccccc1)c1ccccc1	?	7%	3%	1%
COc1ccc(CCNC(=O)c2cnn(-c3nccc(-c4cccs4)n3)c2C)cc1OC	/	/	1%	/
c1ccc(Cn2nnc3c(NCCN4CCOCC4)ncnc32)cc1	0%	-1%	2%[38.3 µM]	1%
Cc1cc(C(=O)NCCCn2ccnc2)cs1	-4%	-1%	10µM*	0%
O=c1c[n+]([O-])c2ccccc2n1OCc1ccccn1	-11%	?	1%	?
CCC1C(=O)NCCN1Cc1ccc2c(c1)CN(Cc1ccc(OC)c(OC)c1)CCO2 (stereo not given)	/	/	0%	/
O=c1oc2ccccc2cc1-c1nc2ccccc2o1	-21%	3%	0%[38.3 µM]	-20%
CC(=O)c1sc2nc(-c3cccs3)cc(C(F)(F)F)c2c1N	5µM*	16µM*	?	?
CC(C)(C)n1ncc2c(=O)n(Cc3cc(Cl)ccc3Cl)cnc21	/	/	/	2%
CS(=O)(=O)Nc1ccc(-c2ccc(/C=C3\SC(N)=NC3=O)o2)cc1	-10%	/	28%	-6%
CCN1CCC(N[C@H]2C[C@@H](C(=O)NC)N(Cc3cccc4ccccc34)C2)CC1	/	/	0%	/
Cc1ccc(NC(=O)CSc2nc(-c3ccc(C(C)(C)C)cc3)nc3cc(=O)[nH]n23)cc1C	?	-3%	28%	-3%
COc1cccc(-c2nc3cc4c(cc3cc2CN(C(=O)c2csc(C)n2)C2CC2)CCC4)c1OC	/	/	1%	/
COc1ccc(/C=C2\SC(=S)N(CCCC(=O)Nc3cc(C)on3)C2=O)cc1OC	-9%	/	10µM*	0%
NC(=S)N/N=C/c1ccccc1OC(=O)/C=C/c1ccccc1	11µM*	/	0%	0%
COc1cccc(/C=N/Nc2snc(SC)c2C#N)c1O	1%	-1%	13µM*	-2%
SMILES	Vif-APOBEC3F blk	Epigenetic reg	PINK1 modulator	Vif-APOBEC3G blk
Cc1ccc(C2=CC(c3ccc(Cl)cc3)n3nc(-c4ccc(C)cc4)nc3N2)cc1 (stereo not given)	1%	-2%	0%	1%
CCCCn1cc(C(=O)c2cc(Br)ccc2O)cc(C#N)c1=O	-2%	-1%	18µM*	-1%
Oc1[nH]c2ccccc2c1N=NC(=S)N1CCOCC1	-9%	4µM*	0%	-18%
N#Cc1cc2ccccc2nc1SCc1ccccn1	13µM*	0%	?	?
Cc1cc(C)c2nc3sc(C(=O)N4CCOCC4)c(N)c3cc2c1	?	?	2%	?
Cc1ccc(CSc2nc(-c3ccc(C(C)(C)C)cc3)nc3cc(=O)[nH]n23)cc1	2%	-3%	1%	10µM*
CCCN(CCC)c1ccc(/C=C/c2sc3ccccc3[n+]2CCCCI)cc1	/	/	14µM*	-26%
O=C(CC1Nc2ccccc2NC1=O)Nc1cc(Cl)cc(Cl)c1 (stereo not given)	-2%	0%	8.9µM*	-1%
N#C/C(=C(/O)c1ccc(F)cc1)c1nc2ccccc2s1	-2%	4%	16µM*	-3%
Cc1cc(-c2ccnc(-n3ncc(C(=O)NCCc4cccnc4)c3C)n2)c(C)s1	/	/	1%	/
Cc1ccc(C(=O)Nc2cnn(-c3ccc(C(=O)NCc4nc(-c5ccccc5)n[nH]4)cc3)c2)c(C)c1	/	/	0%	/
COc1cc(CNc2nc(C)c(-c3ccn(CC4CCCN(C)C4)n3)s2)ccc1F (stereo not given)	/	/	-1%	/
O=C1Nc2ccccc2/C1=C/c1cccnc1	-3%	-1%	3%	1%
Cc1nc(N2CCc3ccccc3C2)[nH]c(=O)c1CCC(C)C	-18%	0%	11µM*	0%
CC(=O)c1ccc(F)c(-c2cc(C)cc3c2OC(CNC(=O)c2cnc4ccccn4c2=O)C3)c1 (stereo not given)	/	/	1%	/
O=c1c[n+]([O-])c2ccccc2n1OCc1c(F)cccc1F	-1%	13µM*	0%	?
O=C1c2cccc3c([N+](=O)[O-])ccc(c23)C(=O)N1c1ccccn1	13µM*	1%	-2%	12%
CCN(CCO)C(=O)c1cnn(-c2ncc3c(n2)-c2ccccc2CCC3)c1C1CC1	/	/	0%	/
COc1ccccc1CN1CCCC(n2cc(C(=O)N3CCCCC3)nn2)C1 (stereo not given)	/	/	1%	/
O=C(CN1c2cccc3cccc(c23)S1(=O)=O)Nc1ccc(S(=O)(=O)N2CCOCC2)cc1	22µM*	-1%	2%	-5%
O=C(NCc1ccco1)c1sc(=S)n2c1[nH]c(=O)c1ccccc12	-8%	1%	?	1%
Cc1cc(NC(=O)CSc2nc3c(C)cccc3cc2C#N)no1	11µM*	/	?	?
c1ccc(-c2n[nH]c(-c3ccccn3)n2)nc1	1%	1%	1%[38.3 µM]	0%
Cc1ccc(C)c(Oc2cc(NC(=O)CCCn3nc(C)c([N+](=O)[O-])c3C)cc([N+](=O)[O-])c2)c1	1%	-2%	45µM*	-6%
CCCOC(=O)C(C)n1c(-c2ccccc2)nc2ccccc2c1=O (stereo not given)	-10%	-1%	8.9µM*	3%
BrC(=C\c1ccccc1)/C=N/N1CCN(c2ccccn2)CC1	1%	22µM*	-2%	0%
CC(=O)Oc1ccc(N2C(=O)c3cccc4c([N+](=O)[O-])ccc(c34)C2=O)cc1	22µM*	/	2%	?
NS(=O)(=O)c1ccc(-c2ccc(/C=N/NC(=O)c3ccc([N+](=O)[O-])cc3)o2)cc1	?	14%	40µM*	-3%

Screening results (PubChem BioAssay)
